# Reference: PubChem BioAssay (EPA / NIEHS)
# Several values for one entry are separate records, joined by “and”; a condition that tells them apart may be missing. Equal values may be shown once. Inconclusive results are not listed. Some structures have more than one record in an assay (separate samples or runs), and their calls can disagree. Activity calls are given as the source filed them. Rule for the calls: active = hit-call score of the fitted dose curve at least 0.9, where 1 is the maximum; inconclusive = response in the unintended direction; inactive = score below 0.9.
# Target: PPP2CA (gene 5515) (UniProt P67775)
# Assay: NVS_ENZ_hPPP2CA: NovaScreen (NVS) Enzymatic Assay for human Protein Phosphatase 2 Aatalytic subunit Alpha (PPP2CA) (AID 2283199)
# Procedure: NVS_ENZ_hPPP2CA is a biochemical, single-readout assay that uses extracted gene-proteins in a cell-free assay. Measurements were taken 1.33 hours after chemical dosing in a 384-well plate.NVS_ENZ_hPPP2CA is one of one assay component(s) measured or calculated from the NVS_ENZ_hPPP2CA assay. It is designed to make measurements of enzyme activity, a form of enzyme reporter, as detected with fluorescence intensity signals by Fluorescence and electrophoretic mobility shift technology.Data from the assay component NVS_ENZ_hPPP2CA was analyzed into 1 assay endpoint. This assay endpoint, NVS_ENZ_hPPP2CA, was analyzed in the positive analysis fitting direction relative to DMSO as the negative control and baseline of activity. Using a type of enzyme reporter, loss-of-signal activity can be used to understand changes in the enzymatic activity as they relate to the gene PPP2CA. Furthermore, this assay endpoint can be referred to as a primary readout, because this assay has produced multiple assay endpoints where this one serves a enzymatic activity function. To generalize the intended target to other relatable targets, this assay endpoint is annotated to the phosphatase intended target family, where the subfamily is serine/threonine phosphatase.
# Binding assays used specific radioligands (tritiated, iodinated) with non-radioactive competitive displacement ligands in agonist or antagonist protocols (as indicated) and various reference compounds and inhibitors to titrate specific binding to receptors and transporters. Most enzyme assays (CYPs, kinases, phosphatases, proteases, HDACs) used recombinant protein and specific substrates (fluorescence mostly, some colorimetric and radioactive) and inhibitors, followed by a biochemical separation of substrate and product. All assays for the biochemical HTS were initially run in duplicate at a single concentration (10 uM for CYP450 assays and 25 uM for all others). Assay-chemical combinations meeting a pre-defined threshold (e.g., 30% inhibition and other criteria defined below) were then run in singleton concentration-response format with maximum concentration of 20 uM for CYPs and 50 uM for all others. Each assay was run with positive and negative controls, and concurrent controls on every plate. The follow-up (secondary) screen tested active chemical-pairs in concentration series, as well as a few additional assays not tested in the primary screen, some selected negative inactives, and several cases re-run in the concentration series for confirmatory purposes.
# Chain of PPP2CA (gene 5515) (P67775 whole entry, looked up): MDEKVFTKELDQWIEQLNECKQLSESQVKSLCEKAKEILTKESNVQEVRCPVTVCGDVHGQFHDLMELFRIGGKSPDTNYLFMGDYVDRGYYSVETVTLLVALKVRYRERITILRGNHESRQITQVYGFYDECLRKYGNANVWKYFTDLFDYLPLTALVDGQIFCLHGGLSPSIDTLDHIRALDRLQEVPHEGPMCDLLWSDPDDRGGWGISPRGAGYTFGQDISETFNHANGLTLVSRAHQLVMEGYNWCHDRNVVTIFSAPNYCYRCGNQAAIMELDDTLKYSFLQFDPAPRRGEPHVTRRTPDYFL
Compound,outcome,AC50
Oc1cc(Cl)ccc1Oc1ccc(Cl)cc1Cl,inactive,
O=C(O)C(F)(F)C(F)(F)C(F)(F)C(F)(F)C(F)(F)C(F)(F)C(F)(F)F,,25 µM (active)
CC(C)(C)C(O)C(Oc1ccc(Cl)cc1)n1cncn1 (stereo unspecified),inactive,
O=S(=O)(O)C(F)(F)C(F)(F)C(F)(F)C(F)(F)C(F)(F)C(F)(F)C(F)(F)C(F)(F)F,,7.02 µM (active) and 5.37 µM (active)

# Target: Serine/threonine-protein phosphatase PP1-alpha catalytic subunit (Homo sapiens) (UniProt P62136)
# Assay: NVS_ENZ_hPPP1CA: NovaScreen (NVS) Enzymatic Assay for human Protein Phosphatase 1 Aatalytic subunit Alpha (PPP1CA) (AID 2283200)
# Summary of the method: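 Recombinant enzyme activity read by fluorescence with electrophoretic mobility shift separating substrate from product, 1.33 h after dosing; loss of signal vs DMSO baseline. Primary screen in duplicate at 25 uM; actives retested in concentration-response up to 50 uM.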
# Chain of Serine/threonine-protein phosphatase PP1-alpha catalytic subunit (Homo sapiens) (P62136 whole entry, looked up): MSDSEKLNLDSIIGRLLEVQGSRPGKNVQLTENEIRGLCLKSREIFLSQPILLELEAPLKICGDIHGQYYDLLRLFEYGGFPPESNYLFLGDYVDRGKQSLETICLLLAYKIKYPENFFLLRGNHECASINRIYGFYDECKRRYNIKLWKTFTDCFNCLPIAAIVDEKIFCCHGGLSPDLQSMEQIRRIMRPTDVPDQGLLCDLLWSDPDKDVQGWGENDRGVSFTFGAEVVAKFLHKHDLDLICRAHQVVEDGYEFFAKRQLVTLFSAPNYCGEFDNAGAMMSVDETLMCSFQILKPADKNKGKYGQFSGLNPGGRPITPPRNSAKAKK
Compound,outcome,AC50
O=[N+]([O-])c1c(Cl)c(Cl)c(Cl)c(Cl)c1Cl,inactive,
COC(=O)c1ccccc1S(=O)(=O)NC(=O)N(C)c1nc(C)nc(OC)n1,inactive,
N#CN,inactive,
O=C(O)C(F)(F)C(F)(F)C(F)(F)C(F)(F)C(F)(F)C(F)(F)C(F)(F)F,,493 nM (active)
[2H]C1([2H])[n+]2ccccc2-c2cccc[n+]2C1([2H])[2H],,4960 nM (active)
O=S(=O)(O)C(F)(F)C(F)(F)C(F)(F)C(F)(F)C(F)(F)C(F)(F)C(F)(F)C(F)(F)F,,11.5 µM (active) and 18.4 µM (active)

# Target: human Protein Tyrosine Phosphatase Non-receptor Type 1 (PTPN1), PTPN1 (gene 5770) (UniProt P18031)
# Assay: NVS_ENZ_hPTPN1: NovaScreen (NVS) Enzymatic Assay for human Protein Tyrosine Phosphatase Non-receptor Type 1 (PTPN1) (AID 2283201)
# Summary of the method: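 Cell-free fluorogenic-substrate activity assay on recombinant enzyme, read 1.33 h after dosing by fluorescence and electrophoretic mobility shift; loss of signal vs DMSO baseline. Primary screen in duplicate at 25 uM, hits then run in concentration-response up to 50 uM.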
# Chain of human Protein Tyrosine Phosphatase Non-receptor Type 1 (PTPN1), PTPN1 (gene 5770) (P18031 whole entry, looked up): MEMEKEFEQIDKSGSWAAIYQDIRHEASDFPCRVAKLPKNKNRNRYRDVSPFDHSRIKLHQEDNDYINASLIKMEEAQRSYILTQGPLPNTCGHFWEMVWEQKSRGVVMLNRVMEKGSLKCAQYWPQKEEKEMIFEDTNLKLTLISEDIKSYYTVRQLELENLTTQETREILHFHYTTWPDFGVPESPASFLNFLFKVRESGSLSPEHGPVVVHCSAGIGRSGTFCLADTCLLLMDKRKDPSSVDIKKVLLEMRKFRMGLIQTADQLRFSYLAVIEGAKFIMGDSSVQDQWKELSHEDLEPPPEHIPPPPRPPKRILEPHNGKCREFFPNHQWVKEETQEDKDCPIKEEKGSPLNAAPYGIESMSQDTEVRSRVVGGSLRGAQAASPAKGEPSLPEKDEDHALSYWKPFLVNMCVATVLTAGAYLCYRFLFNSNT
Compound,outcome,AC50
O=C(O)C(F)(F)C(F)(F)C(F)(F)C(F)(F)C(F)(F)C(F)(F)C(F)(F)F,inactive,
Cc1[nH]c(=O)n(C(C)(C)C)c(=O)c1Cl,inactive,
N#Cc1c(Cl)c(Cl)c(Cl)c(C#N)c1Cl,inactive,
O=S(=O)(O)C(F)(F)C(F)(F)C(F)(F)C(F)(F)C(F)(F)C(F)(F)C(F)(F)C(F)(F)F,inactive,26.9 µM (active)

# Target: Tyrosine-protein phosphatase non-receptor type 11 (Homo sapiens) (UniProt Q06124)
# Assay: NVS_ENZ_hPTPN11: NovaScreen (NVS) Enzymatic Assay for human Protein Tyrosine Phosphatase Non-receptor Type 11 (PTPN11) (AID 2283202)
# Summary of the method: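 Recombinant human PTPN11 activity on a fluorescent substrate, with substrate/product separated by electrophoretic mobility shift; read 0.5 h after dosing, loss of signal vs DMSO. Duplicate 25 uM screen, then concentration-response up to 50 uM.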
# Chain of Tyrosine-protein phosphatase non-receptor type 11 (Homo sapiens) (Q06124 whole entry, looked up): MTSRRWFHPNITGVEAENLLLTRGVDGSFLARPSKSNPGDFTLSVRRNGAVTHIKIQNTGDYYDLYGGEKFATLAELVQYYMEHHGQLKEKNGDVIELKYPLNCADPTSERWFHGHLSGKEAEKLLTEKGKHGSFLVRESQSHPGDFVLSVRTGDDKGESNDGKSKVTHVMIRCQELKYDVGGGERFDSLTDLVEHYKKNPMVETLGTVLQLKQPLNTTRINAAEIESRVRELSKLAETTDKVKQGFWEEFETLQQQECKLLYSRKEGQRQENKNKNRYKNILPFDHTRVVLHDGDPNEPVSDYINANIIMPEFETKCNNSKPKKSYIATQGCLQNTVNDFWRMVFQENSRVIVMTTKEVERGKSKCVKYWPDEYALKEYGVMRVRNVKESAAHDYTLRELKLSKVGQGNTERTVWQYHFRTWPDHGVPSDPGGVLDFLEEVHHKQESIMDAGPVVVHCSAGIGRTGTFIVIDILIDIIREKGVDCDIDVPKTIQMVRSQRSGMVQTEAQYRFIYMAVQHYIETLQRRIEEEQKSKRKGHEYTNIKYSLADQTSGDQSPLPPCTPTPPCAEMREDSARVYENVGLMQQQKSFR
Compound,outcome,AC50
Oc1cc(Cl)ccc1Oc1ccc(Cl)cc1Cl,inactive,
O=C(O)C(F)(F)C(F)(F)C(F)(F)C(F)(F)C(F)(F)C(F)(F)C(F)(F)F,inactive,
N#Cc1c(Cl)c(Cl)c(Cl)c(C#N)c1Cl,,40 µM (active)
CC[C@H](C)[C@H]1O[C@]2(C=C[C@@H]1C)C[C@@H]1C[C@@H](C/C=C(\C)[C@@H](O[C@H]3C[C@H](OC)[C@@H](O[C@H]4C[C@H](OC)[C@@H](O)[C@H](C)O4)[C@H](C)O3)[C@@H](C)/C=C/C=C3\CO[C@@H]4[C@H](O)C(C)=C[C@@H](C(=O)O1)[C@]34O)O2 (tested in a mixture with another compound),inactive,
[2H]C1([2H])[n+]2ccccc2-c2cccc[n+]2C1([2H])[2H],inactive,
O=S(=O)(O)C(F)(F)C(F)(F)C(F)(F)C(F)(F)C(F)(F)C(F)(F)C(F)(F)C(F)(F)F,,19.6 µM (active) and 15.5 µM (active)
